PubChem BioAssay (Tox21)
Results filed as inconclusive are left out. The source made the active and inactive calls. Unless noted, calls follow the shape of the dose curve; as a rule, active = well fitted curve in the direction sought with a large enough effect in the repeat runs; inconclusive = weak or mixed curves; inactive = no such curve, though single readings can be large; an effect the other way counts as inactive or inconclusive.

Experiments:
[1] = qHTS assay to identify small molecule agonists of the peroxisome proliferator-activated receptor delta (PPARd) signaling pathway - cell viability counter screen (AID 743211); also: nearly all actives have a fitted effect of over 55% in size
Procedure, shortened: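 qHTS cell viability: PPARd-bla HEK293H; 17 h cpd, 37C; CellTiter-Glo, luminescence at 30 min RT.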

[2] = qHTS assay to identify small molecule antagonists of the peroxisome proliferator-activated receptor delta (PPARd) signaling pathway - cell viability counter screen (AID 743213); also: nearly all actives have a fitted effect of over 50% in size
Procedure, shortened: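 HEK293H cells with the PPARd UAS-bla reporter, co-treated 17 h at 37 C with compounds and L165041 (300 nM final), were lysed with CellTiter-Glo. Luminescence indicated viable cell content.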

[3] = qHTS assay to identify small molecule agonists of the farnesoid-X-receptor (FXR) signaling pathway - cell viability counter screen (AID 743218); also: nearly all actives have a fitted effect of over 45% in size
Procedure, shortened: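 Cells were seeded, left 5 h at 37 C and 5% CO2, then dosed with compound in DMSO for 16 h. After the beta-lactamase FRET read, CellTiter-Glo was added and luminescence measured 30 min later.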

[4] = qHTS assay to identify small molecule antagonists of the farnesoid-X-receptor (FXR) signaling pathway - cell viability counter screen (AID 743221; active = well fitted cell-killing curve with a large enough effect in the repeat runs, not every such curve was filed as active; also: nearly all actives have a fitted effect of over 50% in size)
Procedure, shortened: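 After a 5 h settling period, FXR-bla HEK 293T cells receive compound and chenodeoxycholic acid (50 uM final) and incubate 16 h at 37 C; CellTiter-Glo luminescence, read after 30 min at room temperature, reports cell viability.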

[5] = qHTS assay to identify small molecule agonists of the vitamin D receptor (VDR) signaling pathway - cell viability counter screen (AID 743224); also: series mostly up to about 63 µM; nearly all actives have a fitted effect of over 50% in size
Procedure, shortened: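 Cells: VDR-bla, 2,000/well, settled 4 h. Treatment: compounds in DMSO, 16 h, 37C/5% CO2. Readout: CellTiter-Glo luminescence after 30 min RT.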

[6] = qHTS assay to identify small molecule antagonists of the vitamin D receptor (VDR) signaling pathway - cell viability counter screen (AID 743225); also: nearly all actives have a fitted effect of over 50% in size
Procedure, shortened: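 Parallel cytotoxicity test: VDR-UAS-bla HEK 293T, 3 nM (final) 1-alpha,25-dihydroxyvitamin D3 with test compound, 16 h, 37C. Endpoint is CellTiter-Glo luminescence in the same wells.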

[7] = qHTS assay to identify small molecule agonists of the NFkB signaling pathway (AID 1159509; active = well fitted curve in the direction sought with a large enough effect in the signal ratio in the repeat runs, not every such curve was filed as active; the % refers to the signal ratio; also: series mostly up to about 61 µM)
Procedure, shortened: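 Agonist activity was read as beta-lactamase-driven FRET change (460 and 530 nm emission, 405 nm excitation) following 1.5 hr substrate loading at room temperature. Beforehand, ME-180 NFkB-bla reporter cells were treated with compounds for 5 hr at 37 C.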

[8] = qHTS assay to identify small molecule agonists of the NFkB signaling pathway - cell viability counter screen (AID 1159515; calls by dose curve; also: series mostly up to about 61 µM; nearly all actives have a fitted effect of over 55% in size)
Procedure, shortened: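 Cells are seeded (2,000 NFkB-bla ME-180 per well), rested overnight, and dosed with DMSO-dissolved compounds for 5 hr at 37 C. Viability is then read by CellTiter-Glo luminescence after 30 min at room temperature.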

[9] = qHTS assay to identify small molecule agonists of the endoplasmic reticulum stress response signaling pathway (AID 1159516; active = well fitted activation curve with a large enough effect in the signal ratio in the repeat runs, not every such curve was filed as active; the % refers to the signal ratio)
Procedure, shortened: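 Cells are seeded at 1,500 per well and incubated overnight. Compounds in DMSO are added for 5 hr at 37 C, then beta-lactamase FRET substrate for 2 hr at room temperature, and fluorescence at 460 and 530 nm is measured.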

[10] = qHTS assay to identify small molecule agonists of the endoplasmic reticulum stress response signaling pathway - cell viability counter screen (AID 1159517; calls by dose curve)
Procedure, shortened: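 Cpd-treated ESRE-bla HeLa (5 hr, 37 C) → LiveBLAzer 2 hr RT → CellTiter-Glo 30 min RT → luminescence.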

[11] = target: Nuclear receptor ROR-gamma (Homo sapiens) (UniProt P51449); assay: qHTS assay to identify small molecule antagonists of the retinoid-related orphan receptor gamma (ROR-gamma) signaling pathway (AID 1159521)
Procedure, shortened: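 Decreased RORE-driven luciferase luminescence indicates antagonism. Tet-on RORγ CHO cells received compound, then 1 uM final doxycycline 2 h later; signal read after 16 h incubation.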

[12] = qHTS assay to identify small molecule agonists of the AP-1 signaling pathway - cell viability counter screen (AID 1159525; calls by dose curve; also: nearly all actives have a fitted effect of over 55% in size)
Procedure, shortened: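 Each titration point was normalised to DMSO and tetra n-octyl ammonium bromide controls. The read was Cell Titer Glo luminescence after 30 min at RT, following 5 h compound exposure of ME-180 AP-1-bla cells at 37 °C.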

[13] = qHTS assay to identify small molecule agonists of the AP-1 signaling pathway (AID 1159526; calls by dose curve)
[14] = target: Peroxisome proliferator-activated receptor delta (Homo sapiens) (UniProt Q03181); assay: qHTS assay to identify small molecule antagonists of the peroxisome proliferator-activated receptor delta (PPARd) signaling pathway (AID 743215; active = well fitted inhibition curve with a large enough effect in the signal ratio in the repeat runs, not every such curve was filed as active; the % refers to the signal ratio;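 also: cells stimulated with agonist L165041 at 300 nM final during compound exposure; series mostly up to about 62 µM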)
Chain of Peroxisome proliferator-activated receptor delta (Homo sapiens) (Q03181 whole entry, looked up): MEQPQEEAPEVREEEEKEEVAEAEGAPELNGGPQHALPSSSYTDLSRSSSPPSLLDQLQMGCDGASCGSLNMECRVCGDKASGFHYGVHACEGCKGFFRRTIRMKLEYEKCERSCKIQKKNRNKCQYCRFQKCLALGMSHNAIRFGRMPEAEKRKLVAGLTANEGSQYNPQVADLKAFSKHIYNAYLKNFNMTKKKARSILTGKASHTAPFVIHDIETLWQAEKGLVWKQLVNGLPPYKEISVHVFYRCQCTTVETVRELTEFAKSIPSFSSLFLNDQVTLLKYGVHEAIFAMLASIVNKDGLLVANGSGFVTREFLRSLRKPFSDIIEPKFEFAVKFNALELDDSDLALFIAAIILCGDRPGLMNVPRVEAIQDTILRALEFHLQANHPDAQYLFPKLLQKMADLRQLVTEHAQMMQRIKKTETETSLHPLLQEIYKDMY
Procedure, shortened: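 Cells: HEK293H with a UAS-driven beta-lactamase reporter responsive to PPARd. Compounds were co-added with L165041 (300 nM, final) and incubated 17 h at 37 C before a 2 h room-temperature FRET substrate step and fluorescence reading.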

[15] = target: Vitamin D3 receptor (Homo sapiens) (UniProt P11473); assay: qHTS assay to identify small molecule agonists of the vitamin D receptor (VDR) signaling pathway (AID 743222; calls by dose curve)
Chain of Vitamin D3 receptor (Homo sapiens) (P11473 whole entry, looked up): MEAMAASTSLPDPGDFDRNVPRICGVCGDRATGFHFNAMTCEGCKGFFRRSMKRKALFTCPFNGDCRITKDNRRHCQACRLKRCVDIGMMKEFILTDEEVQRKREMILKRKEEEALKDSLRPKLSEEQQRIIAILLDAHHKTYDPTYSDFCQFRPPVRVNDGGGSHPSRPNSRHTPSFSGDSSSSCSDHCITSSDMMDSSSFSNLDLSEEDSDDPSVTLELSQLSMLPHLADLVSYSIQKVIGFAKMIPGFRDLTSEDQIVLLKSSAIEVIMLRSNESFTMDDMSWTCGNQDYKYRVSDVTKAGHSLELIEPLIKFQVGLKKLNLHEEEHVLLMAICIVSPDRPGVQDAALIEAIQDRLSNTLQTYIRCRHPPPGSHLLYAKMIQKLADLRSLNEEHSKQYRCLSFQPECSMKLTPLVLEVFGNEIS
Procedure, shortened: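 Cells carrying a VDR-driven beta-lactamase reporter are seeded at 2,000 per well and rested 4 h. Compounds in DMSO are added for 16 h at 37C, and FRET substrate fluorescence is measured after 2 h at room temperature.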

[16] = target: Vitamin D3 receptor (Homo sapiens) (UniProt P11473); assay: qHTS assay to identify small molecule antagonists of the vitamin D receptor (VDR) signaling pathway (AID 743223; active = well fitted inhibition curve with a large enough effect in the signal ratio in the repeat runs, not every such curve was filed as active; the % refers to the signal ratio)
Procedure, shortened: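 Reporter line VDR-bla; stimulus 1alpha,25-(OH)2 vitamin D3, 3 nM final; compound co-addition, 16 h 37C/5% CO2; LiveBLAzer B/G substrate 2 h RT; fluorescence intensity.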

[17] = target: Peroxisome proliferator-activated receptor delta (Homo sapiens) (UniProt Q03181); assay: qHTS assay to identify small molecule agonists of the peroxisome proliferator-activated receptor delta (PPARd) signaling pathway (AID 743212; calls by dose curve)
Procedure, shortened: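 Cells expressing a UAS-driven beta-lactamase reporter (PPARd-bla HEK293H) were given test compounds after a 5 h settle and kept at 37 C. Reporter activity was then measured as FRET fluorescence using LiveBLAzer B/G substrate.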

[18] = target: Bile acid receptor (Homo sapiens) (UniProt Q96RI1); assay: qHTS assay to identify small molecule antagonists of the farnesoid-X-receptor (FXR) signaling pathway (AID 743217; active = well fitted inhibition curve with a large enough effect in the signal ratio in the repeat runs, not every such curve was filed as active; the % refers to the signal ratio)
Chain of Bile acid receptor (Homo sapiens) (Q96RI1 whole entry, looked up): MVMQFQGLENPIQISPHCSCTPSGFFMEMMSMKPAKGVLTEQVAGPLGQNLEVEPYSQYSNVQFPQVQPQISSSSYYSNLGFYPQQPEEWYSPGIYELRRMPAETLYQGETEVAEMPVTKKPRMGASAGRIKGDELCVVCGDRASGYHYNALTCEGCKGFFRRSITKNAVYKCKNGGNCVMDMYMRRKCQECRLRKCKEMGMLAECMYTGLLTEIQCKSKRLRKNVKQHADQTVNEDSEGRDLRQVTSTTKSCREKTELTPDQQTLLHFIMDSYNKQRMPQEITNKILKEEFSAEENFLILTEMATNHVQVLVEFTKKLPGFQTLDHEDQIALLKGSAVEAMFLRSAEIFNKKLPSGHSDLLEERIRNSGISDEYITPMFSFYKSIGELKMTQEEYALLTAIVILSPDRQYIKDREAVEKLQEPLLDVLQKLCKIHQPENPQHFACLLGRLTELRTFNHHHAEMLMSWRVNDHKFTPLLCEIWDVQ
Procedure, shortened: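 Cells carrying a UAS-driven beta-lactamase reporter (GeneBLAzer FXR-UAS-bla HEK 293T) were plated and rested 5 h at 37 °C. Compounds in DMSO were added alongside chenodeoxycholic acid agonist at 50 uM final and left 16 h at 37 °C before FRET substrate readout.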

[19] = target: Bile acid receptor (Homo sapiens) (UniProt Q96RI1); assay: qHTS assay to identify small molecule agonists of the farnesoid-X-receptor (FXR) signaling pathway (AID 743220; active = well fitted activation curve with a large enough effect in the signal ratio in the repeat runs, not every such curve was filed as active; the % refers to the signal ratio)
Procedure, shortened: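 FXR-UAS-bla HEK 293T cells carrying a UAS-driven beta-lactamase reporter were plated for 5 h at 37C/5% CO2, then exposed to DMSO-dissolved Tox21 10K compounds for 16 h at 37C. A LiveBLAzer B/G FRET substrate was loaded for 2 h at room temperature before fluorescence reading.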

[20] = qHTS assay to identify small molecule antagonists of the retinoid-related orphan receptor gamma (ROR-gamma) signaling pathway - cell viability counter screen (AID 1159520); also: nearly all actives have a fitted effect of over 50% in size
Procedure, shortened: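 Tet-on ROR gamma CHO cells (1,000/well) were plated 4 hr, given compounds in DMSO for 2 hr at 37 C, then induced with 1 uM final doxycycline for 16 hr. Viability was read as ATP by CellTiter-Glo luminescence after 30 min.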

Measured: Potency

CC1=CC(=O)CCC1
not listed: [14] | [15] | [16] | [17] | [18] | [19] | [20]
inactive: all other assays above

CCCCCCCCCCCCCCCCCC(=O)OCCCCCCCCCCCCCC(C)C
not listed: [1] | [17] | [18] | [19] | [20]
inactive: all other assays above

O=C(O)C1CCC1
not listed: [12] | [17] | [18] | [19] | [20]
inactive: all other assays above

C1=C\CC/C=C\CC/C=C\CC/1
not listed: [16] | [20]
inactive: all other assays above

CC1(C)SC(C)(C)SC(C)(C)S1
not listed: [1] | [6] | [12] | [16] | [18]
inactive: all other assays above

CC1=CC(C)C(C=O)C(C)C1 (stereo unspecified)
not listed: [1] | [4] | [14] | [17] | [18] | [20]
inactive: all other assays above

NC(CS)C(=O)O (stereo unspecified)
not listed: [2] | [4] | [6] | [16] | [18] | [19] | [20]
inactive: all other assays above

CCCOc1ccccc1-c1nc2n[nH]nc2c(=O)[nH]1
not listed: [2] | [3] | [4] | [12] | [15] | [16] | [17] | [18]
inactive: all other assays above

C[N+](C)(C)CC[N+]1(C)Cc2c(Cl)c(Cl)c(Cl)c(Cl)c2C1
not listed: [4] | [18] | [19] | [20]
inactive: all other assays above

N[C@@H](CS)C(=O)O
not listed: [16] | [18] | [19] | [20]
inactive: all other assays above

CCCc1ccccc1O
not listed: [6] | [14] | [17] | [18] | [19] | [20]
inactive: all other assays above

NC1CCN(c2cccc(Cl)n2)CC1
not listed: [1] | [14] | [15] | [17] | [20]
inactive: all other assays above

CC(=O)NC(Cc1ccccc1)C(=O)O (stereo unspecified)
not listed: [4] | [18] | [20]
inactive: all other assays above

c1ccc(SCCSc2ccccc2)cc1
not listed: [3] | [15] | [17] | [18] | [20]
inactive: all other assays above

O=C(O)c1ccccc1S
not listed: [3] | [4] | [12] | [16] | [18] | [20]
inactive: all other assays above

OC[C@H]1O[C@@H]2O[C@H]3[C@H](O)[C@@H](O)[C@@H](O[C@H]4[C@H](O)[C@@H](O)[C@@H](O[C@H]5[C@H](O)[C@@H](O)[C@@H](O[C@H]6[C@H](O)[C@@H](O)[C@@H](O[C@H]7[C@H](O)[C@@H](O)[C@@H](O[C@H]8[C@H](O)[C@@H](O)[C@@H](O[C@H]9[C@H](O)[C@@H](O)[C@@H](O[C@H]1[C@H](O)[C@H]2O)O[C@@H]9CO)O[C@@H]8CO)O[C@@H]7CO)O[C@@H]6CO)O[C@@H]5CO)O[C@@H]4CO)O[C@@H]3CO
not listed: [4] | [14] | [17] | [18] | [19] | [20]
inactive: all other assays above

CNC(=O)c1c(I)c(NC(=O)CCCCC(=O)Nc2c(I)c(C(=O)O)c(I)c(C(=O)NC)c2I)c(I)c(C(=O)O)c1I
not listed: [3] | [12] | [17] | [18]
inactive: all other assays above

COc1cc(C)cc(O)c1
not listed: [10] | [15] | [16] | [18] | [19]
inactive: all other assays above

Nc1[nH]c(=O)ncc1F
not listed: [1] | [10] | [17] | [18]
inactive: all other assays above

C(=C(c1ccccc1)c1ccccc1)c1ccccc1
not listed: [1] | [5] | [10] | [15] | [17]
inactive: all other assays above

N#CC1(O)CCCCC1
not listed: [3] | [8] | [15]
inactive: all other assays above

CCCCc1ccc(N)cc1
not listed: [4] | [10] | [14] | [17] | [18] | [19]
inactive: all other assays above

O=c1[nH]c2ccccc2c(=O)n1CCCl
not listed: [3] | [6] | [10] | [18] | [19] | [20]
inactive: all other assays above

NCCNC(=O)c1ccc(Cl)cn1
not listed: [4] | [10] | [14] | [15] | [17] | [18] | [19]
inactive: all other assays above

Nc1nc2c(ncn2CCC(CO)CO)c(=O)[nH]1
not listed: [10] | [14] | [15] | [16] | [18]
inactive: all other assays above
